These results are taken from PubChem BioAssay.

A short description of experiment [1]: A549 cell viability effects, profiling panel, calcein-AM fluorescence, 48 h, basal (AID 1162). As to conditions: higher = more signal.
A short description of experiment [2]: adipocyte viability effects, profiling panel, cell-based, 3T3-L1 adipocytes, calcein-AM fluorescence, 48 h, basal (AID 1163). As to conditions: 3T3-L1 adipocytes viability, higher = more signal.
Experiment [3] is described as follows: HepG2 cell viability effects, profiling panel, calcein-AM fluorescence, 48 h, basal (AID 1164). To be noted: higher = more signal.
Experiment [4] is described as follows: MM1S cell viability effects, profiling panel, calcein-AM fluorescence, 48 h, basal (AID 1165).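 Also: viability of MM1S multiple myeloma cells under basal unstimulated conditions.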 As to conditions: higher = more signal.
Experiment [5] is described as follows: basal RPMI8226 viability, no added stimulus, profiling panel, cell-based, calcein-AM fluorescence, 48 h, PK04 Diversity Set (AID 1166).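 Also: cells grown under basal conditions without added stimulus.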 As to conditions: RPMI8226 myeloma viability, higher = more signal.
Experiment [6] in a line: basal HepG2 mitochondrial membrane potential changes, profiling panel, cell-based, JC-1 fluorescence, 24 h, 100 nL compound (AID 1167). To be noted: higher = more signal.
Experiment [7] is described as follows: basal 3T3-L1 adipocyte mitochondrial potential changes, profiling panel, cell-based, JC-1 fluorescence, 3T3-L1 adipocytes, 24 h, 100 nL compound (AID 1168). To be noted: JC-1 mitochondrial fluorescence, higher = more signal, called active from +8 up or from −8 down.
The nature of experiment [8]: basal RPMI8226 mitochondrial membrane potential changes, profiling panel, cell-based, JC-1 fluorescence, 24 h, 100 nL compound (AID 1169). To be noted: RPMI8226 myeloma, JC-1 mitochondrial potential fluorescence, higher = more signal.
Experiment [9] can be described thus: basal MM1S mitochondrial membrane potential changes, profiling panel, cell-based, JC-1 fluorescence, 24 h, 100 nL compound (AID 1170). To be noted: higher = more signal.
Experiment [10] in a line: A549 lung cancer cell viability effects, profiling panel, resazurin fluorescence, 24 h, PK04 Diversity Set (AID 1171). As to conditions: higher = more signal, called active from +8 up or from −8 down. (Alamar Blue is a resazurin reagent that responds to reducing activity.)

Each structure is given as a SMILES string. The source made the active and inactive calls.
Also: test concentration not given here.

For the molecule `CCCCN1CC=CC23O[C@@H]4C=CCCOC(=O)C4[C@H]2C(=O)N(CCCCCO)[C@@H]3C1=O` (stereo not given in full), the z-score is 0.761 in [1]; 0.159 in [2]; 0.858 in experiment [3]; 1.83 in experiment [4]; 0.916 in experiment [5]; 0.84 in experiment [6]. For the same molecule, the z-score was 0.615 (inactive) in experiment [7], 0.117 in experiment [8], -0.832 in experiment [9] and -0.318 (inactive) in [10].

As for `COCCOC(=O)N1C(=O)[C@@]2(c3cc(C#CC4=CCCCC4)ccc31)[C@H](c1ccc(OCCO)cc1)N1[C@H](c3ccccc3)[C@H](c3ccccc3)OC(=O)[C@H]1[C@@H]2C(=O)N1CCc2cc(OC)c(OC)cc2C1`, the z-score was 1.31 in [1]; 0.453 in [2]; 1.96 in experiment [3]; 0.505 in experiment [4]; -0.0521 in [5]; 0.578 in [6]. The z-score in [7] was 2.21 (inactive); in [8] it was -0.521; in experiment [9], -0.935; in [10] it was -1.12 (inactive).

Turning to `CC(C)(C)OC(=O)CC[C@]1(C(=O)NCCN2CCOCC2)COC(c2ccc(OCCCO)cc2)=N1`, the z-score in experiment [1] is 0.263; in [2] it was -0.555; in experiment [3] it was 0.854; in [4] it was -0.61; in [5], 0.512; in experiment [6] it was 0.0561. Moreover, the z-score is 0.588 (inactive) in [7], 0.212 in experiment [8], -0.699 in experiment [9] and 0.412 (inactive) in experiment [10].

Regarding `CCCCCCCCCCC(O)C1C=CC2C(=O)NC(=O)C2N1Nc1ccc(Cl)cc1Cl` (stereo not given), the z-score in [1] is -4.55; in [2] it was 0.061; in experiment [3], -3.5; in [4] it was -3.8; in experiment [5], -4.21; in experiment [6] it was -3.53. The z-score in experiment [7] is -0.354 (inactive); in experiment [8], -0.931; in [9] it was -1.08; in [10], -1.52 (inactive).

With `N#Cc1ccc(C(O)C2C=CC3C(=O)N(c4ccccc4)C(=O)C3N2Nc2ccccc2F)cc1` (stereo not given), the z-score was 0.545 in experiment [1]; -1.05 in [2]; -0.245 in [3]; 0.755 in experiment [4]; -0.406 in [5]; -0.776 in experiment [6]. Also, the z-score in experiment [7] is -0.872 (inactive); in experiment [8] it was 0.585; in experiment [9] it was -0.0841; in experiment [10], 0.0801 (inactive).

For `C=CC[C@]12N=C(c3ccc(OCCCO)cc3)O[C@H]1c1ccccc1N(CCS(=O)(=O)c1ccccc1)C2=O`, the z-score was 0.289 in experiment [1]; 0.839 in experiment [2]; 0.324 in experiment [3]; -1.68 in [4]; -0.916 in experiment [5]; 0.134 in experiment [6]. For the same molecule, the z-score was 1.73 (inactive) in experiment [7], -1.01 in experiment [8], -1.25 in experiment [9] and -1.02 (inactive) in experiment [10].

With `CCCCCCc1nc(-c2ccc(-c3ccc(Cl)c(Cl)c3)o2)c(C)c2c1[Si](C(C)C)(C(C)C)OC2`, the z-score was -2.55 in experiment [1]; 0.438 in experiment [2]; -1.55 in [3]; -3.25 in [4]; -4.25 in [5]; -3.26 in [6]. Further, the z-score in experiment [7] was 0.113 (inactive); in [8], -0.977; in experiment [9], -1.68; in experiment [10] it was -0.312 (inactive).

Turning to `CCOc1ccc(N2C(=O)CSC2c2cccc([N+](=O)[O-])c2)cc1` (stereo not given), the z-score in [1] is 1.77; in experiment [2], -0.704; in experiment [3] it was 1.1; in experiment [4], -0.119; in experiment [5], -0.804; in experiment [6] it was 1.61. The z-score was 0.989 (inactive) in experiment [7], -0.127 in experiment [8], -0.288 in [9] and 0.0421 (inactive) in experiment [10].

As for `COC(=O)C(CC#Cc1ccc2c(c1)[C@]1(C(=O)N2)[C@H](c2ccccc2OCCO)N2[C@H](c3ccccc3)[C@H](c3ccccc3)OC(=O)[C@H]2[C@@H]1C(N)=O)C(=O)OC`, the z-score was -0.387 in experiment [1]; 0.395 in [2]; -4.39 in experiment [3]; -3.38 in experiment [4]; -4.56 in [5]; -2.46 in experiment [6]. The z-score is 3.28 (inactive) in experiment [7], -1.18 in experiment [8], -2.09 in experiment [9] and -1.01 (inactive) in experiment [10].

`C=CCOC(=O)[C@H]1[C@@H]2C(=O)O[C@@H](c3ccccc3)[C@@H](c3ccccc3)N2[C@@H](c2ccc(OCCOC(=O)[C@@H]3C[C@@H]4C(=O)N5CCC[C@H]5C(=O)N4[C@@H]3c3cccc(OCCO)c3)cc2)[C@]12C(=O)Nc1ccc(I)cc12`: the z-score in experiment [1] is -1.06; in experiment [2], 0.997; in experiment [3], -0.649; in [4] it was -0.349; in experiment [5] it was 0.206; in [6] it was -0.689. For the same molecule, the z-score is 1.19 (inactive) in experiment [7], -0.643 in experiment [8], -0.959 in experiment [9] and -0.476 (inactive) in [10].

For `COCCOC(=O)N1C(=O)[C@@]2(c3cc(C#CC4(O)CCCCCC4)ccc31)[C@H](C(=O)Nc1nc3ccccc3s1)[C@H]1C(=O)O[C@H](c3ccccc3)[C@H](c3ccccc3)N1[C@@H]2c1ccccc1OCCO`, the z-score in experiment [1] is 1.29; in experiment [2] it was 1.14; in [3] it was -0.333; in experiment [4], -2.18; in experiment [5], -3.42; in [6], -3.05. Besides, the z-score in experiment [7] is 1.47 (inactive); in [8] it was -0.866; in experiment [9] it was -0.876; in [10] it was -0.511 (inactive).

Regarding `CCCC[C@H]1C[C@@H]1[C@@H]1N(P(=O)(c2ccccc2)c2ccccc2)C[C@@](O)(c2ccccc2)CC12CC2`, the z-score in experiment [1] was -3.9; in experiment [2] it was -0.228; in experiment [3], -5.35; in experiment [4], -3.29; in [5], -4.7; in experiment [6] it was -2.84. Besides, the z-score was -0.556 (inactive) in [7], -0.917 in experiment [8], -2.78 in experiment [9] and 4.58 (inactive) in [10].

For the molecule `COc1cc2c(cc1OC)CN(C(=O)[C@H]1[C@@H]3C(=O)O[C@@H](c4ccccc4)[C@@H](c4ccccc4)N3[C@@H](c3ccccc3OCCO)[C@]13C(=O)Nc1ccc(C#CCCO)cc13)CC2`, the z-score is 0.228 in experiment [1]; -0.538 in [2]; -0.368 in experiment [3]; -0.217 in experiment [4]; -0.33 in [5]; -0.641 in [6]. In addition, the z-score in experiment [7] is 0.451 (inactive); in [8], -0.377; in experiment [9], -0.96; in [10], 0.426 (inactive).

`COc1ccc(C(O)C2C=CC3C(=O)N(C)C(=O)C3N2N(c2ccccc2)c2ccccc2)c2ccccc12` (stereo not given): the z-score is -0.303 in experiment [1]; -1.6 in experiment [2]; 0.943 in experiment [3]; 0.149 in experiment [4]; 0.2 in [5]; -0.979 in experiment [6]. Moreover, the z-score in experiment [7] is -0.14 (inactive); in [8], 0.545; in experiment [9] it was -0.67; in experiment [10], -0.738 (inactive).

For the molecule `CCCNC(=O)[C@@]1(Sc2ccc(C)cc2)CC(=O)N(Cc2ccccc2C(F)(F)F)[C@@H]1c1ccc(CO)cc1I`, the z-score in experiment [1] is -0.567; in experiment [2], 1.12; in experiment [3], -1.14; in experiment [4], -2.3; in experiment [5], -2.56; in [6] it was -0.453. For the same molecule, the z-score in experiment [7] is -1.02 (inactive); in experiment [8], -0.355; in experiment [9] it was -1.78; in experiment [10] it was 0.821 (inactive).
